Measured values as given in PubChem BioAssay (NCATS).
Inconclusive results are not listed. A call without a number means that no potency is given here. A number with no mark means an inactive call. Active and inactive are the calls of the source. Calls follow the shape of the dose curve; as a rule, active = well fitted cell-killing curve with a large enough effect; inconclusive = small, poorly fitted or top-dose-only effect, or effect the other way; inactive = flat fitted curve, though single readings scatter.

system: C33A; assay: Primary qHTS to identify gynecologic anti-cancer compounds using libraries of approved drugs and bioactive compounds (AID 1345084); settings: Gynecologic cancer cell panel viability, ATPlite luminescence, 48 h; series mostly up to 57.5 µM; also: nearly all actives have a fitted effect of over 55% in size
How it was run: (§1)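 Five-point cytotoxicity, 48 h drug exposure at 37 C, 5% CO2, on cells seeded 16 h beforehand. ATP content read by ATPlite luminescence.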
Potency is read from the fitted curve at half-maximal effect.

Question: For `Cc1cc(-c2nc3cc(F)ccc3s2)ccc1NC(=O)[C@@H](N)CCCCN`, which Potency is on record?
Answer: 17.8 µM (active)

Question: For `Cc1ccccc1CN1CCn2c1nc1c(c2=O)CN(Cc2ccccc2)CC1`, which Potency is on record?
Answer: inactive

Question: `C=C(C)C(=O)O[C@H]1/C(C=O)=C\CC/C(CO)=C/[C@H]2OC(=O)C(=C)[C@@H]2[C@@H]1OC` was tested. Which Potency did it give?
Answer: inactive

Question: How did the Potency turn out when `C[C@@H]1CC[C@]2(C(=O)O)CC[C@]3(C)C(=CCC4[C@@]5(C)CC[C@H](O)[C@](C)(C(=O)O)C5CC[C@]43C)C2[C@]1(C)O` (stereo partly drawn) was run?
Answer: inactive

Question: `COc1ccnc(CS(=O)c2nc3cc(OC(F)F)ccc3[nH]2)c1OC` (stereo not drawn) was tested. Which Potency did it give?
Answer: inactive

Question: For `COc1ccc(-c2cnc3c(-c4cccc5ncccc45)cnn3c2)cc1`, which Potency is on record?
Answer: inactive

Question: How did the Potency turn out when `CC(C)(C)OC(=O)c1ncn2c1C(C)(C)Nc1ccccc1-2` was run?
Answer: inactive

Question: With `CN1CCN(C(=O)CN[C@@H]2C[C@H]2c2ccc(OCc3ccccc3)cc2)CC1` as the molecule, how does the Potency read?
Answer: inactive

Question: With `CC(=O)OC/C(=C/C(=O)O)CC[C@@H]1C(C=O)=CC[C@@H]2C(C)(C)CCC[C@@]12C` as the molecule, how does the Potency read?
Answer: inactive

Question: How did the Potency turn out when `O=C(COc1ccc2ccccc2c1Br)Nc1cccnc1` was run?
Answer: inactive

Question: With `O=C(Nc1ccc2[nH]c(=O)oc2c1)C(=O)N1CCC(Cc2ccc(F)cc2)CC1` as the molecule, how does the Potency read?
Answer: inactive

Question: With `CC(=O)OC[C@]12[C@H](OC(C)=O)C(=O)[C@@H]3[C@@H](O)[C@@]14O[C@@]3(C)COC(=O)c1cccnc1[C@@H](C)[C@H](C)C(=O)O[C@@H]([C@H](O)[C@@H]2OC(C)=O)[C@]4(C)O` as the molecule, how does the Potency read?
Answer: inactive

Question: With `CCOc1ccc(-n2c(C(C)N(Cc3cccnc3)C(=O)Cc3ccc(F)c(C(F)(F)F)c3)nc3ncccc3c2=O)cc1` (stereo not drawn) as the molecule, how does the Potency read?
Answer: inactive

Question: For `C=C1C(=O)OC2/C=C(\CO)CC/C=C(\C=O)C(O)C(OC(=O)C(C)CC)C12` (stereo not drawn), which Potency is on record?
Answer: inactive

Question: `Cc1ccc(N2CCN(S(=O)(=O)N3CCCCC3)CC2)c(C)c1` was tested. Which Potency did it give?
Answer: inactive

Question: How did the Potency turn out when `C1=C/COCc2cc(ccc2OCCN2CCCC2)Nc2nccc(n2)-c2cccc(c2)COC/1` was run?
Answer: 11.2 µM (active)

Question: For `Cn1ncnc1[C@@H]1c2n[nH]c(=O)c3cc(F)cc(c23)N[C@H]1c1ccc(F)cc1`, which Potency is on record?
Answer: inactive

Question: For `O=C(Cc1c(F)cccc1F)Nc1cc(OCc2ccc(Cl)cc2)ccn1`, which Potency is on record?
Answer: inactive

Question: Which Potency does the source give for `CCOc1ccc(-n2c([C@@H](C)N(Cc3cccnc3)C(=O)Cc3ccc(OC(F)(F)F)cc3)nc3ncccc3c2=O)cc1` here?
Answer: inactive

Question: `C=C(C)C1=C[C@@]2(C)C(=CC1=O)CC[C@@H](O)[C@@H]2C` was tested. Which Potency did it give?
Answer: inactive

Question: With `C=C1/C(=C/C=C2\CCC[C@]3(C)[C@@H]([C@H](C)/C=C/[C@H](O)C4CC4)CC[C@@H]23)C[C@@H](O)C[C@@H]1O` as the molecule, how does the Potency read?
Answer: inactive

Question: How did the Potency turn out when `CC(C)(C)c1ccc(C(=O)Nc2cc(Cl)c(Br)cc2C(=O)O)cc1` was run?
Answer: inactive

Question: How did the Potency turn out when `COc1c(C(O)CC(C)C)ccc2c1C(=O)OCc1cc(C)cc(O)c1O2` (stereo not drawn) was run?
Answer: inactive

Question: Which Potency does the source give for `O=C(NCC1(c2nc(-c3ccccc3)cs2)CCOCC1)c1cccc(-c2noc(C(F)(F)F)n2)c1` here?
Answer: inactive

Question: How did the Potency turn out when `C/C=C/C=C/c1cc2c(C=O)c(O)c(CC=C(C)C)cc2o1` was run?
Answer: inactive

Question: `Cc1ccc(N2CCN(CCC3NC(=O)c4ccccc43)CC2)cc1C` (stereo not drawn) was tested. Which Potency did it give?
Answer: inactive

Question: How did the activity change, negative = cytotoxicity turn out when `CC(C)NC(=O)N1CC[C@H](N=C2Nc3cc(F)ccc3N(CC(F)F)c3ccc(Cl)cc32)C1` was run?
Answer: 7.02% [at 11.6 µM]

Question: For `COc1ccc(CCO[C@@H]2O[C@H](CO[C@H]3OC[C@](O)(CO)[C@H]3O)[C@@H](OC(=O)/C=C/c3ccc(O)c(O)c3)[C@H](O[C@@H]3O[C@@H](C)[C@H](O)[C@@H](O)[C@H]3O)[C@H]2O)cc1OC`, which Potency is on record?
Answer: inactive

Question: With `CC(=O)OC1CC(C)C2(CCC3(CC(=O)OC3O)O2)C2(C)CCCC(C)(C)C12` (stereo not drawn) as the molecule, how does the Potency read?
Answer: inactive

Question: For `Cc1noc(-c2ccc(-c3ccc(CC(=O)O)cc3)cc2)c1NC(=O)O[C@H](C)c1ccccc1Cl`, which Potency is on record?
Answer: inactive

Question: With `CN1CCN(c2ccc(-c3cccc(CN4CCOCC4)c3)cc2NC(=O)c2c[nH]c(=O)cc2C(F)(F)F)CC1` as the molecule, how does the Potency read?
Answer: inactive

Question: How did the Potency turn out when `COc1cc(N(C)CCN(C)C)c(N)cc1Nc1nccc(-c2cn(C)c3ccccc23)n1` was run?
Answer: inactive

Question: Which Potency does the source give for `C=C1/C(=C/C=C2\CCC[C@@]3(C)C2CCC3[C@H](C)/C=C/[C@@H](O)C2CC2)C[C@@H](O)C[C@@H]1O` (stereo partly drawn) here?
Answer: inactive

Question: `CC(C)C(C)C(O)C1CC23CC(=O)C4(O)C(=C2CCC3C1C)C=CC1(O)CC(O)CCC14C` (stereo not drawn) was tested. Which Potency did it give?
Answer: inactive

Question: For `O=C(NCC1CCN(Cc2cccc(Cl)c2)CC1)[C@@H]1CCCN(c2ncnc3c2nc2n3CCCC2)C1`, which Potency is on record?
Answer: inactive

Question: `C=CC1(C)CC(O)C(C(=C)C(=O)OC)C(O)C1C(=C)CO` (stereo not drawn) was tested. Which Potency did it give?
Answer: inactive

Question: How did the Potency turn out when `C=C[C@](C)(O)CC[C@H]1C(C)=CC(=O)[C@H]2C(C)(C)CCC[C@]12C` was run?
Answer: inactive

Question: How did the Potency turn out when `Cn1c(SCC(=O)N2CCC[C@H]2C(=O)Nc2ccccc2-c2ccccc2)nc2ccccc21` was run?
Answer: inactive

Question: How did the Potency turn out when `Cn1ncc2cc(-c3cnc(N)c(Cl)c3N3CCC4(CCNC4=O)CC3)ccc21` was run?
Answer: inactive

system: CAOV3; assay: as above; settings: Gynecologic cancer cell panel viability, ATPlite luminescence, 48 h; series mostly up to 57.5 µM
How it was run: as §1

Question: `Cc1cc(-c2nc3cc(F)ccc3s2)ccc1NC(=O)[C@@H](N)CCCCN` was tested. Which Potency did it give?
Answer: 28.2 µM (active)

Question: `Cc1ccccc1CN1CCn2c1nc1c(c2=O)CN(Cc2ccccc2)CC1` was tested. Which Potency did it give?
Answer: inactive

Question: `C=C(C)C(=O)O[C@H]1/C(C=O)=C\CC/C(CO)=C/[C@H]2OC(=O)C(=C)[C@@H]2[C@@H]1OC` was tested. Which Potency did it give?
Answer: inactive

Question: Which Potency does the source give for `C[C@@H]1CC[C@]2(C(=O)O)CC[C@]3(C)C(=CCC4[C@@]5(C)CC[C@H](O)[C@](C)(C(=O)O)C5CC[C@]43C)C2[C@]1(C)O` (stereo partly drawn) here?
Answer: inactive

Question: `COc1ccnc(CS(=O)c2nc3cc(OC(F)F)ccc3[nH]2)c1OC` (stereo not drawn) was tested. Which Potency did it give?
Answer: inactive

Question: With `COc1ccc(-c2cnc3c(-c4cccc5ncccc45)cnn3c2)cc1` as the molecule, how does the Potency read?
Answer: inactive

Question: Which Potency does the source give for `CC(C)(C)OC(=O)c1ncn2c1C(C)(C)Nc1ccccc1-2` here?
Answer: inactive

Question: `CN1CCN(C(=O)CN[C@@H]2C[C@H]2c2ccc(OCc3ccccc3)cc2)CC1` was tested. Which Potency did it give?
Answer: inactive

Question: `CC(=O)OC/C(=C/C(=O)O)CC[C@@H]1C(C=O)=CC[C@@H]2C(C)(C)CCC[C@@]12C` was tested. Which Potency did it give?
Answer: inactive

Question: Which Potency does the source give for `O=C(COc1ccc2ccccc2c1Br)Nc1cccnc1` here?
Answer: inactive

Question: `O=C(Nc1ccc2[nH]c(=O)oc2c1)C(=O)N1CCC(Cc2ccc(F)cc2)CC1` was tested. Which Potency did it give?
Answer: inactive

Question: For `CC(=O)OC[C@]12[C@H](OC(C)=O)C(=O)[C@@H]3[C@@H](O)[C@@]14O[C@@]3(C)COC(=O)c1cccnc1[C@@H](C)[C@H](C)C(=O)O[C@@H]([C@H](O)[C@@H]2OC(C)=O)[C@]4(C)O`, which Potency is on record?
Answer: inactive

Question: Which Potency does the source give for `CCOc1ccc(-n2c(C(C)N(Cc3cccnc3)C(=O)Cc3ccc(F)c(C(F)(F)F)c3)nc3ncccc3c2=O)cc1` (stereo not drawn) here?
Answer: inactive

Question: How did the Potency turn out when `C=C1C(=O)OC2/C=C(\CO)CC/C=C(\C=O)C(O)C(OC(=O)C(C)CC)C12` (stereo not drawn) was run?
Answer: inactive

Question: `Cc1ccc(N2CCN(S(=O)(=O)N3CCCCC3)CC2)c(C)c1` was tested. Which Potency did it give?
Answer: inactive

Question: `C1=C/COCc2cc(ccc2OCCN2CCCC2)Nc2nccc(n2)-c2cccc(c2)COC/1` was tested. Which Potency did it give?
Answer: 11.2 µM (active)

Question: With `Cn1ncnc1[C@@H]1c2n[nH]c(=O)c3cc(F)cc(c23)N[C@H]1c1ccc(F)cc1` as the molecule, how does the Potency read?
Answer: inactive

Question: For `O=C(Cc1c(F)cccc1F)Nc1cc(OCc2ccc(Cl)cc2)ccn1`, which Potency is on record?
Answer: inactive

Question: For `CCOc1ccc(-n2c([C@@H](C)N(Cc3cccnc3)C(=O)Cc3ccc(OC(F)(F)F)cc3)nc3ncccc3c2=O)cc1`, which Potency is on record?
Answer: inactive

Question: `C=C(C)C1=C[C@@]2(C)C(=CC1=O)CC[C@@H](O)[C@@H]2C` was tested. Which Potency did it give?
Answer: inactive

Question: Which Potency does the source give for `C=C1/C(=C/C=C2\CCC[C@]3(C)[C@@H]([C@H](C)/C=C/[C@H](O)C4CC4)CC[C@@H]23)C[C@@H](O)C[C@@H]1O` here?
Answer: inactive

Question: With `CC(C)(C)c1ccc(C(=O)Nc2cc(Cl)c(Br)cc2C(=O)O)cc1` as the molecule, how does the Potency read?
Answer: inactive

Question: Which Potency does the source give for `COc1c(C(O)CC(C)C)ccc2c1C(=O)OCc1cc(C)cc(O)c1O2` (stereo not drawn) here?
Answer: inactive

Question: `O=C(NCC1(c2nc(-c3ccccc3)cs2)CCOCC1)c1cccc(-c2noc(C(F)(F)F)n2)c1` was tested. Which Potency did it give?
Answer: inactive

Question: With `C/C=C/C=C/c1cc2c(C=O)c(O)c(CC=C(C)C)cc2o1` as the molecule, how does the Potency read?
Answer: inactive

Question: How did the Potency turn out when `Cc1ccc(N2CCN(CCC3NC(=O)c4ccccc43)CC2)cc1C` (stereo not drawn) was run?
Answer: inactive

Question: Which activity change, negative = cytotoxicity does the source give for `CC(C)NC(=O)N1CC[C@H](N=C2Nc3cc(F)ccc3N(CC(F)F)c3ccc(Cl)cc32)C1` here?
Answer: -26.1% [at 11.6 µM]

Question: `COc1ccc(CCO[C@@H]2O[C@H](CO[C@H]3OC[C@](O)(CO)[C@H]3O)[C@@H](OC(=O)/C=C/c3ccc(O)c(O)c3)[C@H](O[C@@H]3O[C@@H](C)[C@H](O)[C@@H](O)[C@H]3O)[C@H]2O)cc1OC` was tested. Which Potency did it give?
Answer: inactive

Question: For `CC(=O)OC1CC(C)C2(CCC3(CC(=O)OC3O)O2)C2(C)CCCC(C)(C)C12` (stereo not drawn), which Potency is on record?
Answer: inactive

Question: With `Cc1noc(-c2ccc(-c3ccc(CC(=O)O)cc3)cc2)c1NC(=O)O[C@H](C)c1ccccc1Cl` as the molecule, how does the Potency read?
Answer: inactive

Question: With `CN1CCN(c2ccc(-c3cccc(CN4CCOCC4)c3)cc2NC(=O)c2c[nH]c(=O)cc2C(F)(F)F)CC1` as the molecule, how does the Potency read?
Answer: inactive

Question: For `COc1cc(N(C)CCN(C)C)c(N)cc1Nc1nccc(-c2cn(C)c3ccccc23)n1`, which Potency is on record?
Answer: inactive

Question: For `C=C1/C(=C/C=C2\CCC[C@@]3(C)C2CCC3[C@H](C)/C=C/[C@@H](O)C2CC2)C[C@@H](O)C[C@@H]1O` (stereo partly drawn), which Potency is on record?
Answer: inactive

Question: How did the Potency turn out when `CC(C)C(C)C(O)C1CC23CC(=O)C4(O)C(=C2CCC3C1C)C=CC1(O)CC(O)CCC14C` (stereo not drawn) was run?
Answer: inactive

Question: With `O=C(NCC1CCN(Cc2cccc(Cl)c2)CC1)[C@@H]1CCCN(c2ncnc3c2nc2n3CCCC2)C1` as the molecule, how does the Potency read?
Answer: inactive

Question: `C=CC1(C)CC(O)C(C(=C)C(=O)OC)C(O)C1C(=C)CO` (stereo not drawn) was tested. Which Potency did it give?
Answer: inactive

Question: With `C=C[C@](C)(O)CC[C@H]1C(C)=CC(=O)[C@H]2C(C)(C)CCC[C@]12C` as the molecule, how does the Potency read?
Answer: inactive

Question: Which Potency does the source give for `Cn1c(SCC(=O)N2CCC[C@H]2C(=O)Nc2ccccc2-c2ccccc2)nc2ccccc21` here?
Answer: inactive

Question: For `Cn1ncc2cc(-c3cnc(N)c(Cl)c3N3CCC4(CCNC4=O)CC3)ccc21`, which Potency is on record?
Answer: inactive
